Records with an inconclusive call do not appear. More than one record can exist for a structure, and the calls need not agree. Active and inactive are the calls of the source. Unless noted, calls follow the shape of the full dose curve. Bridge positions count the residues as written; N and C are the ends. Square brackets hold non-standard residues; d marks the D form. Peptide text beside a SMILES is read from it. hArg = N=C(N)NCCCC[C@H](N)C(=O)O; pGlu = O=C1CC[C@@H](C(=O)O)N1; Mpa = O=C(O)CCS
How the values were obtained:
[1] = target: KiSS-1 receptor (Homo sapiens) (UniProt Q969F8); assay: Human kisspeptin (KISS1R) small molecule agonists, calcium flux assay in KISS1R-HEK293 cells (AID 1920064; active = well fitted activation curve with a large enough effect in the repeat runs)
Sequence of KiSS-1 receptor (Homo sapiens) (Q969F8 whole entry, looked up): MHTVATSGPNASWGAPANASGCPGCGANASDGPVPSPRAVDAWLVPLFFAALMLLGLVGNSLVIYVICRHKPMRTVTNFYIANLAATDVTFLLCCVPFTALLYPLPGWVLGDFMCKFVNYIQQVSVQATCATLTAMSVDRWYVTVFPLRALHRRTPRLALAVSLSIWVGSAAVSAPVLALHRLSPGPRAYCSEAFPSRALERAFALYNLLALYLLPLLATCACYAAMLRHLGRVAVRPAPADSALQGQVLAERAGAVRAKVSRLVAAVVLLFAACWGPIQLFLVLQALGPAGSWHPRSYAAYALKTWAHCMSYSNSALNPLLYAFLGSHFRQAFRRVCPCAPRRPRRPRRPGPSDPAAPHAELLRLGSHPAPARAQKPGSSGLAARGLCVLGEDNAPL
In short: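 Cells plated and incubated 18 h; dye added, 1 h at 37 C; compounds in DMSO pinned in; signal read at 480/540 nm every second for 3 min. Each compound tested at 15 concentrations in triplicate.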

[2] = G protein-coupled receptor (GPCR) small molecule agonists, calcium flux assay: HEK293 wild type cell line counter screen (AID 1920065); also: potency is read from the fitted curve at half-maximal effect
In short: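 Counter-screen of the Tox21 10K library for non-specific calcium release: dye-loaded cells received compounds in DMSO and were monitored by kinetic fluorescence (480/540 nm, 3 min). Fifteen concentrations, run in triplicate.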

[3] = p53 small molecule agonists, cell-based qHTS assay with human liver microsomes: qHTS cell viability counter screen (AID 1963579); also: nearly all actives have a fitted effect of over 45% in size; also: potency is read from the fitted curve at half-maximal effect
In short: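 Viability of p53RE-bla cells is measured as CellTiter-Glo luminescence following a 16 h, 37 C incubation with compound, liver microsomes from human donors and NADPH.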

[4] = p53 small molecule agonists, cell-based qHTS assay with rat liver microsomes: qHTS cell viability counter screen (AID 1963580); also: nearly all actives have a fitted effect of over 45% in size
In short: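 p53RE-bla HCT-116 cells (4,000/well) rested 5 h at 37 C, then given Tox21 compounds in DMSO with rat liver microsomes (0.5 mg/mL final) plus NADPH (0.5 mg/mL final) for 16 h at 37 C. Viability read by CellTiter-Glo luminescence after 30 min at room temperature.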

[5] = p53 small molecule agonists, cell-based qHTS assay: qHTS cell viability counter screen (AID 1963581); also: nearly all actives have a fitted effect of over 45% in size; also: potency is read from the fitted curve at half-maximal effect
In short: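 Cells: HCT-116 with p53 response element-driven beta-lactamase. Treatment: 16 h, 37 C, compounds in DMSO. Read: CellTiter-Glo luminescence after 30 min RT.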

[6] = target: 5-hydroxytryptamine receptor 2A (Homo sapiens) (UniProt P28223); assay: 5-hydroxytryptamine receptor 2A (HTR2A) small molecule antagonists, cell-based qHTS assay (AID 1963586); also: nearly all actives have a fitted effect of over 45% in size; also: potency is read from the fitted curve at half-maximal effect
Sequence of 5-hydroxytryptamine receptor 2A (Homo sapiens) (P28223 whole entry, looked up): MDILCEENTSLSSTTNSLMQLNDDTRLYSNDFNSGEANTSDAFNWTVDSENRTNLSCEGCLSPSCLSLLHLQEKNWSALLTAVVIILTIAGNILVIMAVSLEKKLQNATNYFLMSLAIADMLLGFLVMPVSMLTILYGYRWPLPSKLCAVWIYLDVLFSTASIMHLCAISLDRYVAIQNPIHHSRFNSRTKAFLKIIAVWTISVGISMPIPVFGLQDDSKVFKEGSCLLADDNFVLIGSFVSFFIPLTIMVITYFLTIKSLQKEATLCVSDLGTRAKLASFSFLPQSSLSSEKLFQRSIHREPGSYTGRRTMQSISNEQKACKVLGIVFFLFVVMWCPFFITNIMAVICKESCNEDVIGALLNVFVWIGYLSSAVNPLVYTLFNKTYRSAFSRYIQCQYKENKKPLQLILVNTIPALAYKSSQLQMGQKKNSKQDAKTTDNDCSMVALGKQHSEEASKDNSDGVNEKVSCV
In short: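 Antagonist-mode intracellular calcium assay: DOI (4 nM) added after 5 min compound pre-incubation at room temperature to dye-loaded HTR2A-CHO cells. Fluorescence followed for 3 min, sampled every second.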

[7] = target: 5-hydroxytryptamine receptor 2A (Homo sapiens) (UniProt P28223); assay: 5-hydroxytryptamine receptor 2A (HTR2A) small molecule agonists, cell-based qHTS assay (AID 1963587); also: nearly all actives have a fitted effect of over 30% in size; also: potency is read from the fitted curve at half-maximal effect
In short: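 HTR2A-CHO cells, plated 18 h at 37 C/5% CO2, dye-loaded 1 h at 37 C; compounds in DMSO added by pin tool (agonist mode). Intracellular calcium flux read as kinetic fluorescence on FDSS over 2 min at 1 s intervals.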

[8] = target: Muscarinic acetylcholine receptor M1 (Homo sapiens) (UniProt P11229); assay: Cholinergic receptor muscarinic 1 (CHRM1) small molecule antagonists, cell-based qHTS assay (AID 1963588); also: nearly all actives have a fitted effect of over 40% in size
Sequence of Muscarinic acetylcholine receptor M1 (Homo sapiens) (P11229 whole entry, looked up): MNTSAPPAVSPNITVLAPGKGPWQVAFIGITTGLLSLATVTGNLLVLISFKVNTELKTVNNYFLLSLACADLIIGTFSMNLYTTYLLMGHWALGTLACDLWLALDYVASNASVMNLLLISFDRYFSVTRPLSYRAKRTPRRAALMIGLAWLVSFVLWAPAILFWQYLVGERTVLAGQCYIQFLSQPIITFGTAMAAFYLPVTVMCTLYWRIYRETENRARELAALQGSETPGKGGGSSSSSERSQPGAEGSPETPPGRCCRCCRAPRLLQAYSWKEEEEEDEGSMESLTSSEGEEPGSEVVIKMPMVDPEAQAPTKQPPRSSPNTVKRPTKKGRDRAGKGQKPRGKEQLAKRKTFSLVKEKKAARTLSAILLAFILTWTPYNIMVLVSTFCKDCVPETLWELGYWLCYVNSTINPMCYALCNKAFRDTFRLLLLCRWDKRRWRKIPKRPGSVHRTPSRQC
In short: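 CHRM1-CHO calcium-flux assay, antagonist mode. Cells were seeded 18 h, dye-loaded 1 h at 37 C and given compound for 5 min at RT, then acetylcholine was added at 50nM. FDSS fluorescence was read 3 min; 15 concentrations, three runs.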

[9] = target: Muscarinic acetylcholine receptor M1 (Homo sapiens) (UniProt P11229); assay: Cholinergic receptor muscarinic 1 (CHRM1) small molecule agonists, cell-based qHTS assay (AID 1963589); also: nearly all actives have a fitted effect of over 35% in size; also: potency is read from the fitted curve at half-maximal effect
In short: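 Agonist-mode qHTS in CHO cells stably carrying human muscarinic M1. Intracellular calcium is tracked by fluorescence every second after compound transfer; each compound runs at 15 concentrations in three independent runs.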

[10] = cAMP Responsive Elements (CRE) small molecule agonists, cell-based qHTS assay (AID 1963590)
In short: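 Agonist mode qHTS in CRE-bla HEK 293T cells: compounds dosed from DMSO for 3 h at 37 C/5% CO2, followed by LiveBLAzer B/G FRET substrate for 2 h at room temperature.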

[11] = cAMP Responsive Elements (CRE) small molecule antagonists, cell-based qHTS assay (AID 1963591; active = well fitted inhibition curve with a large enough effect in the signal ratio in the repeat runs, not every such curve was filed as active; the % refers to the signal ratio; also: potency is read from the fitted curve at half-maximal effect)
In short: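 Antagonist mode: test compounds are co-incubated with the adenylyl cyclase activator NKH477 (0.25 uM final) on CRE-bla HEK293T cells for 3 h at 37 °C, followed by LiveBLAzer substrate loading.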

[12] = target: Beta-2 adrenergic receptor (Homo sapiens) (UniProt P07550); assay: Adrenergic beta2 receptor (ADRB2) small molecule antagonists, cell-based qHTS assay (AID 1963592); also: series mostly up to about 92 µM; nearly all actives have a fitted effect of over 50% in size
Sequence of Beta-2 adrenergic receptor (Homo sapiens) (P07550 whole entry, looked up): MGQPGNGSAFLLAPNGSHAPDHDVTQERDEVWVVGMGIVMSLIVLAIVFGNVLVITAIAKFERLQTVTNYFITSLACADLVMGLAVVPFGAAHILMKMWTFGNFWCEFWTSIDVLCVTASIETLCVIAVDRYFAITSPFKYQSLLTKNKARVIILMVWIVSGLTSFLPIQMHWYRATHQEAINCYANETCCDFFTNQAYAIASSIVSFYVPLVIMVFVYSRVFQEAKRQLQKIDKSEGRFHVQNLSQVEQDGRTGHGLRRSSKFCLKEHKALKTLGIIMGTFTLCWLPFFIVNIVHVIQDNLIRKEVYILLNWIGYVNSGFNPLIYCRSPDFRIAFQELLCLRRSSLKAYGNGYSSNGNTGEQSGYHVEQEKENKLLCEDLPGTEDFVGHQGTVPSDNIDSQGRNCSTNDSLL
In short: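 Cells (CHO, stable ADRB2 overexpression) incubated 18-20hr at 37C; compounds added from DMSO; agonist mix (1nM isoproterenol, 100uM IBMX, 25uM Ro-20-1724) added; 0.5hr RT; d2-cAMP and anti-cAMP-cryptate added; 1hr RT; 665/615 nm read.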

[13] = target: Beta-2 adrenergic receptor (Homo sapiens) (UniProt P07550); assay: Adrenergic beta2 receptor (ADRB2) small molecule agonists, cell-based qHTS assay (AID 1963593); also: potency is read from the fitted curve at half-maximal effect;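 as to activation: CHO cells stably overexpressing human ADRB2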
In short: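 CHO cells stably over-expressing ADRB2 were plated overnight at 37C, then dosed with compounds plus a stimulation mix containing 100uM IBMX and 25uM Ro-20-1724 for 0.5hr at room temperature. cAMP was measured by HTRF competition, 1hr.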

[14] = target: D(2) dopamine receptor (Homo sapiens) (UniProt P14416); assay: Dopamine D2 receptor (DRD2) small molecule agonists, cell-based qHTS assay (AID 1963594); also: nearly all actives have a fitted effect of over 35% in size
Sequence of D(2) dopamine receptor (Homo sapiens) (P14416 whole entry, looked up): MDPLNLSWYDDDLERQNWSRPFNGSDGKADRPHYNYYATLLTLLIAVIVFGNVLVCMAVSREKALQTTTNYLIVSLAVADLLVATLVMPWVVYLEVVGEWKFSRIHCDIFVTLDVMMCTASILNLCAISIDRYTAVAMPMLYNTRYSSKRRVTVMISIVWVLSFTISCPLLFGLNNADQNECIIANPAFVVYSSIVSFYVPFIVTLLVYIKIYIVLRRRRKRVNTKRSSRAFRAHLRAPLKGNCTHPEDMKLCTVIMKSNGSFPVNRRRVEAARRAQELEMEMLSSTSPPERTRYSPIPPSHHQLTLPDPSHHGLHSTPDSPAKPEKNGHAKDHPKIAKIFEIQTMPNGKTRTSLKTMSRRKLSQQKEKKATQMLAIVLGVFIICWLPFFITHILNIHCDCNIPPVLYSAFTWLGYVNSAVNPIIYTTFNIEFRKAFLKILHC
In short: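 HEK293 cells stably expressing DRD2 were cultured 24 h at 37 C, then given Ro20-1724 (0.1 mM final) and compounds for 10 min at room temperature. NKH477 (200nM) was then added for 30 min. cAMP was read by HTRF.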

[15] = p53 small molecule agonists, cell-based qHTS assay with human liver microsomes (AID 1963577);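 also: p53 response element beta-lactamase reporter cells with liver microsomes plus NADPH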
In short: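 HLM-supplemented p53RE-bla reporter assay: 16 h compound exposure at 37 C, microsomes and NADPH each 0.5 mg/mL final, read by fluorescence intensity.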

[16] = p53 small molecule agonists, cell-based qHTS assay with rat liver microsomes (AID 1963578)
In short: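 Quantitative HTS of the Tox21 10K library: p53RE-bla cells, rat liver microsomes plus NADPH at 0.5 mg/mL final each, 16 h at 37 C, beta-lactamase fluorescence detection.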

[17] = p53 small molecule agonists, cell-based qHTS assay (AID 1963582; active = well fitted activation curve with a large enough effect in the signal ratio in the repeat runs, not every such curve was filed as active; the % refers to the signal ratio; also: potency is read from the fitted curve at half-maximal effect)
In short: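 Quantitative HTS in p53RE-bla cells: after a 5 h settling period, compounds delivered in DMSO were left on cells for 16 h at 37 C, and reporter induction was measured as fluorescence following 2 h substrate loading.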

[18] = target: D(2) dopamine receptor (Homo sapiens) (UniProt P14416); assay: Dopamine D2 receptor (DRD2) small molecule antagonists, cell-based qHTS assay (AID 1963595; active = well fitted inhibition curve with a large enough effect in the signal ratio in the repeat runs, with a control signal flat; the % refers to the signal ratio; also: potency is read from the fitted curve at half-maximal effect)
In short: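 Cells were plated and grown for 24 h at 37 °C. Ro20-1724 (0.1 mM final) went in first, then compound for 10 min. NKH477 (200 nM) with quinpirole (12 nM) followed for 30 min at RT, then HTRF detection reagents for 1 h.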

[19] = target: Gonadotropin-releasing hormone receptor (Homo sapiens) (UniProt P30968); assay: Human gonadotropin-releasing hormone receptor (GnRHR) small molecule agonists, calcium flux assay in GnRHR-HEK293 cells (AID 1920063); also: nearly all actives have a fitted effect of over 35% in size; also: potency is read from the fitted curve at half-maximal effect
Sequence of Gonadotropin-releasing hormone receptor (Homo sapiens) (P30968 whole entry, looked up): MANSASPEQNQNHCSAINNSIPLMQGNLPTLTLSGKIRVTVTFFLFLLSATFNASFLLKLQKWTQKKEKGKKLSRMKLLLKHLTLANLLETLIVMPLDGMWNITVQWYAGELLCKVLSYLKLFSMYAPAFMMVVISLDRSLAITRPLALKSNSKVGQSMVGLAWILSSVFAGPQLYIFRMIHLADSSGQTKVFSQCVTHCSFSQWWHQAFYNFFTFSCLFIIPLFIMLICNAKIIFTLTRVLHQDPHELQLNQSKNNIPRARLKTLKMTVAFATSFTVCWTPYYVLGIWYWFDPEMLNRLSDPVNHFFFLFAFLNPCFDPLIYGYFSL
In short: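 Cells: HEK293 stably expressing human GnRHR. Steps: overnight (18 h) culture, 1 h calcium dye loading at 37 C, compound addition, kinetic fluorescence read at 480/540 nm. Each compound tested at 15 concentrations in triplicate.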

Measured: Potency

N#CN
inactive: [1] | [2] | [3] | [4] | [5] | [6] | [7] | [8] | [9] | [10] | [11] | [12] | [13] | [14]

NC(=O)[C@@H]1CSSCCC(=O)N[C@@H](CCCCN=C(N)N)C(=O)NCC(=O)N[C@@H](CC(=O)O)C(=O)N[C@@H](Cc2c[nH]c3ccccc23)C(=O)N2CCC[C@H]2C(=O)N1 ([Mpa][hArg]GDWPC-NH2; disulfide 1-7)
inactive: [7] | [8] | [9]

O=C(O)/C=C\C(=O)O
inactive: [15] | [16] | [3] | [4] | [5] | [17]

Cc1ccc(O)cc1C
inactive: [6] | [7] | [8] | [9] | [12] | [14] | [18]

CC1CCCC1
inactive: [15] | [16] | [3] | [4] | [5] | [17]

CC(C)(c1ccccc1)c1ccc(O)cc1
inactive: [19] | [2] | [15] | [16] | [4] | [5] | [17] | [8] | [9] | [12] | [13] | [14]
54.5 µM (active) and inactive: [7]
33.2 µM (active) and inactive: [6]
active: [18] 61.1 µM
45.4 µM (active) and inactive: [3]

CC(C)C[C@H](NC(=O)CNC(=O)[C@H](Cc1ccc(O)cc1)NC(=O)[C@H](CO)NC(=O)[C@H](Cc1c[nH]c2ccccc12)NC(=O)[C@H](Cc1cnc[nH]1)NC(=O)[C@@H]1CCC(=O)N1)C(=O)N[C@@H](CCCN=C(N)N)C(=O)N1CCC[C@H]1C(=O)NCC(N)=O (stereo in doubt)
inactive: [6] | [7] | [8] | [9]

CC(=O)N[C@@H](CO)C(=O)N[C@@H](CC(=O)O)C(=O)N[C@@H](CCCCN)C(=O)N1CCC[C@H]1C(=O)O (Ac-SDKP-OH)
inactive: [6] | [7] | [8] | [9]

Cc1ccc2ccccc2c1C
inactive: [6] | [7] | [8] | [9] | [12] | [14] | [18]

O=C(O)/C=C/C(=O)O
inactive: [15] | [16] | [3] | [4] | [5] | [17]

S=C(SSC(=S)N1CCCCC1)N1CCCCC1
active: [7] 10.7 µM | [11] 1.68 µM
inactive: [19] | [1] | [15] | [16] | [3] | [17] | [9] | [10] | [13] | [14] | [18]

CC(C)(C)C(O)C(Oc1ccc(-c2ccccc2)cc1)n1cncn1 (stereo not given)
inactive: [19] | [2] | [15] | [16] | [3] | [5] | [17] | [6] | [7] | [8] | [9] | [10] | [11] | [12] | [14] | [18]

CCNC(=O)[C@@H]1CCCN1C(=O)[C@H](CCCN=C(N)N)NC(=O)[C@H](CC(C)C)NC(=O)CNC(=O)[C@H](Cc1ccc(O)cc1)NC(=O)[C@H](CO)NC(=O)[C@H](Cc1c[nH]c2ccccc12)NC(=O)[C@H](Cc1cnc[nH]1)NC(=O)[C@@H]1CCC(=O)N1 ([pGlu]HWSYGLRP-NHEt)
inactive: [6] | [7] | [8] | [9]

CC1=C(C(=O)Nc2ccccc2)S(=O)(=O)CCO1
active: [17] 28.9 µM
inactive: [19] | [1] | [15] | [16] | [3] | [4] | [6] | [7] | [8] | [9] | [10] | [11] | [12] | [14] | [18]

O=[N+]([O-])c1ccccc1Cl
inactive: [6] | [7] | [8] | [9] | [12] | [13] | [14] | [18]

Nc1ccc(N=Nc2ccccc2)cc1
inactive: [19] | [2] | [15] | [16] | [4] | [17] | [6] | [8] | [9] | [18]

O=C(O)C1(c2ccc3c(c2)OC[C@H](Cc2ccc(-c4ccccc4)cc2)[C@H]3O)CCCC1
inactive: [2] | [4] | [14] | [18]
active: [3] 40.8 µM | [5] 32.4 µM | [6] 5.3 µM | [7] 54.9 µM

Nc1nc(N)c(N)c(N)n1
inactive: [15] | [16] | [3] | [4] | [5] | [17] | [6] | [8] | [10] | [12]
active: [19] 39.1 µM | [2] 39.1 µM | [7] 43.9 µM | [9] 55.2 µM

CN1C(=O)C(O)N=C(c2ccccc2)c2cc(Cl)ccc21 (stereo not given)
inactive: [19] | [1] | [2] | [5] | [7] | [8] | [9] | [10] | [11] | [12] | [14] | [18]
active: [13] 31.7 µM

— PubChem BioAssay (Tox21)
